{"source": "PubChem BioAssay AID1947", "about": "(The Scripps Research Institute Molecular Screening Center, 2009)", "note": "Hit rate of the full screen: of about 300,000 compounds, about 990 (0.33%) were called active.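 How the source made its calls: active means inhibition above the screen mean inhibition plus 3 SD, computed separately per campaign (cut at about 18% in these data); inactive means the rest.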 The sample as a whole holds a higher share of actives than the screen did."}
{"system": "Fam108B (ABHD17B) serine hydrolase [Mus musculus]", "test": "inhibition of Fam108B (ABHD17B) hydrolase – biochemical, fluorescence polarization, counter-screen for RBBP9 inhibitor project, primary screen (AID 1947);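 further: inhibitors lower polarization as less probe binds the enzyme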", "details": "recombinant Fam108B, FP-Rh probe fluorescence polarization; at 9.51 µM; stronger effect = higher value"}
{"smiles": "Fc1ccc(/C=N/Nc2nc(-c3cccnc3)nc3ccccc23)cc1", "inhibition": "-5.98% (inactive)"}
{"smiles": "O=c1[nH]c(SCc2ccccc2)nnc1-c1ccccc1", "inhibition": "-0.14% (inactive)"}
{"smiles": "CCC(C)N(C(=O)COC(=O)c1nc(Cl)ccc1Cl)C1CCS(=O)(=O)C1", "note": "(configuration not stated)", "inhibition": "4.9% (inactive)"}
{"smiles": "COc1cccc(-c2nc(CS(=O)CC(=O)NCc3ccc(F)cc3)c(C)o2)c1", "note": "(configuration not stated)", "inhibition": "1.48% (inactive)"}
{"smiles": "CC(C)CCN1CCN=C1N(C)C", "inhibition": "-3.1% (inactive)"}
{"smiles": "c1ccc(CSc2nnc(-c3ccco3)c(-c3ccco3)n2)cc1", "inhibition": "19.7% (active)"}
{"smiles": "O=C(Nc1ccc(-c2csc(Nc3cccc(C(F)(F)F)c3)n2)cc1)c1cccc(C(F)(F)F)c1", "inhibition": "37.3% (active)"}
{"smiles": "Cc1nc([N+](=O)[O-])c(NCCCO)n1Cc1ccccc1", "inhibition": "1.87% (inactive)"}
{"smiles": "COc1ccc(C(=O)CC(=O)C(=O)Nc2cc([N+](=O)[O-])ccc2OC)cc1", "inhibition": "2.15% (inactive)"}
{"smiles": "COc1ccc(OC)c(/C=C/C(=O)OCC(=O)Nc2ccc3c(c2)OCCO3)c1", "inhibition": "-4.2% (inactive)"}
{"smiles": "O=C(CSc1nnc(C2CC2)n1Cc1ccccc1)Nc1cccnc1Cl", "inhibition": "1.49% (inactive)"}
{"smiles": "CCC/C(C)=N\\Nc1nc2c(c(=O)n(C)c(=O)n2C)n1C", "inhibition": "0.84% (inactive)"}
{"smiles": "CC(C)Nc1ccc(-n2nc3ccccc3[n+]2[O-])cc1", "inhibition": "1.5% (inactive)"}
{"smiles": "CC[C@H]1OC(=O)[C@H](C)[C@@H](O[C@H]2C[C@@](C)(OC)[C@@H](O)[C@H](C)O2)[C@H](C)[C@@H](O[C@@H]2O[C@H](C)C[C@H](N(C)C)[C@H]2O)[C@](C)(O)C[C@@H](C)[C@@H]2N[C@@H](COCCOC)O[C@H]([C@H]2C)[C@]1(C)O", "inhibition": "-4.04% (inactive)"}
{"smiles": "O=C(NCc1ccccn1)c1ccc2nc(-c3ccco3)c(-c3ccco3)nc2c1", "inhibition": "39.1% (active)"}
{"smiles": "CC(=O)Nc1ccc(NC(=O)CC2CCCC2)cc1", "inhibition": "3.46% (inactive)"}
{"smiles": "Cc1ccc(NS(=O)(=O)c2ccc(N/N=C/c3ccccc3OCC(=O)O)c([N+](=O)[O-])c2)c(C)c1", "inhibition": "26.5% (active)"}
{"smiles": "COc1cc(Cl)c(C)cc1NC(=O)CSc1nnc(-c2ccco2)n1CC(C)C", "inhibition": "0.55% (inactive)"}
{"smiles": "CCOc1ccc(N2CC(C(=O)NCCN3C(=O)S/C(=C\\c4cccnc4)C3=O)CC2=O)cc1", "note": "(configuration not stated)", "inhibition": "0.71% (inactive)"}
{"smiles": "Cc1ccccc1N1CC(C(=O)Nc2nnc(SCCC3OCCO3)s2)CC1=O", "note": "(configuration not stated)", "inhibition": "5.32% (inactive)"}
{"smiles": "CC(C)[C@H](NC(=O)N1CC(=O)Nc2ccccc21)C(=O)N[C@@H](Cc1c[nH]c2ccccc12)C(=O)O", "inhibition": "0.98% (inactive)"}
{"smiles": "COc1ccc(-c2nc(CS(=O)CC(=O)NCc3ccccn3)c(C)o2)cc1", "note": "(configuration not stated)", "inhibition": "22.4% (active)"}
{"smiles": "Cc1cc(C)c(S(=O)(=O)n2cc(C(C)C(N)C(=O)O)c3ccccc32)c(C)c1", "note": "(configuration not stated)", "inhibition": "-1.29% (inactive)"}
{"smiles": "CCC(=O)c1ccc(OCC(=O)OCC(=O)NC2CCCCCC2)cc1", "inhibition": "2.33% (inactive)"}
{"smiles": "COc1ccc(NS(=O)(=O)c2cc(C(=O)Nc3ccccc3C(=O)O)ccc2C)cc1", "inhibition": "-3.09% (inactive)"}
{"smiles": "Oc1ccc(C2Nc3cccc4cccc(c34)N2)cc1", "inhibition": "44.7% (active)"}
{"smiles": "CC(=O)Nc1ccc(S(=O)(=O)Nc2nc(-c3ccc(C(C)(C)C)cc3)cs2)cc1", "inhibition": "5.38% (inactive)"}
{"smiles": "COC/C=C/C1=CC2=CC(=O)C(C)(OC(=O)CCC(=O)OC)C(=O)C2=CO1", "note": "(configuration not stated)", "inhibition": "8.02% (inactive)"}
{"smiles": "COc1ccc(-c2csc(-c3cccs3)n2)cc1OC", "inhibition": "3.25% (inactive)"}
{"smiles": "c1ccc2c(-c3nn4nnnc4c4ccccc34)cccc2c1", "inhibition": "3.27% (inactive)"}
{"smiles": "C=CCn1c(=S)[nH]c2scc(-c3ccco3)c2c1=O", "inhibition": "18.5% (active)"}
{"smiles": "Cc1ccc(-n2c(C)nnc2SCC(=O)NC2CC2)cc1", "inhibition": "2.72% (inactive)"}
{"smiles": "COc1ccc(-c2csc(NC(=O)COC(=O)c3ccc(Br)o3)n2)cc1", "inhibition": "-1.38% (inactive)"}
{"smiles": "COCCN1CCn2c(nc3cc(NS(C)(=O)=O)ccc32)C1", "inhibition": "2.47% (inactive)"}
{"smiles": "Brc1ccccc1C1Nc2cccc3cccc(c23)N1", "inhibition": "11.3% (inactive)"}
{"smiles": "c1ccc(C2=Nc3cccc4cccc(c34)N2)cc1", "inhibition": "31.5% (active)"}
{"smiles": "Cc1cc(=O)oc2c3c(cc(OCC(=O)NCc4ccccn4)c12)OC(C)(C)CC3", "inhibition": "-1.76% (inactive)"}
{"smiles": "COc1ccc(NC(=O)CSc2nnc(Cc3ccccc3)c(=O)n2N)cc1", "inhibition": "0.31% (inactive)"}
{"smiles": "COc1ccc(C)cc1S(=O)(=O)NCCc1ccccc1", "inhibition": "1.15% (inactive)"}
{"smiles": "COc1cc(/C=C/C(=O)OCC(=O)Nc2cccc(Oc3ccccc3)c2)ccc1O", "inhibition": "6.01% (inactive)"}
{"smiles": "CC(/C=N/NC(=O)c1ccncc1)=C\\c1ccco1", "inhibition": "-1.58% (inactive)"}
{"smiles": "CC(=O)Nc1ccc(Oc2ccc3c(c2)C(=O)NC3=O)cc1", "inhibition": "0.73% (inactive)"}
{"smiles": "CCC1(c2ccccc2)NC(=O)N(CC(=O)c2ccc3c(c2)OCO3)C1=O", "note": "(configuration not stated)", "inhibition": "1.48% (inactive)"}
{"smiles": "CCCCC(=O)Nc1nc(C)c(-c2csc(Nc3ccc(Cl)cc3)n2)s1", "inhibition": "20.4% (active)"}
{"smiles": "CC[N+](C)(CC)CCC[n+]1c(-c2ccccc2)c2cc(N)ccc2c2ccc(N)cc21", "inhibition": "74.1% (active)"}
{"smiles": "CC(=O)Nc1ccc(NC(=O)CSc2ncnc3c2cnn3Cc2ccccc2)cc1", "inhibition": "1.73% (inactive)"}
{"smiles": "O=C(C/C(=N\\NC(=O)c1ccccc1Br)C(F)(F)F)c1cccs1", "inhibition": "1.64% (inactive)"}
{"smiles": "COC(=O)CN1C(=O)[C@H]2[C@@H](/C=C/c3ccccc3)N3C(=O)CN(CC4CC4)C(=O)[C@@]3(Cc3ccccc3)[C@H]2C1=O", "inhibition": "-4.39% (inactive)"}
{"smiles": "Cc1cc(C)cc(C(=O)N(CCc2ccccc2)C2=CC3CCC(C2)N3C)c1", "note": "(configuration not stated)", "inhibition": "-0.23% (inactive)"}
{"smiles": "CC(=O)NC1=NN(C(C)=O)C(C)(c2ccc(Cl)s2)S1", "note": "(configuration not stated)", "inhibition": "-2.49% (inactive)"}
{"smiles": "CCOc1cnc(-c2c(-c3ccccc3Cl)noc2C)o1", "inhibition": "-3.64% (inactive)"}
{"smiles": "O=C(Cn1cc(/C=N/NC(=O)c2cccc(C(F)(F)F)c2)c2ccccc21)Nc1ccc(F)cc1", "inhibition": "4.38% (inactive)"}
{"smiles": "O=C(CCCn1c(SCC(=O)c2ccc(F)cc2)nc2ccccc2c1=O)NCc1ccco1", "inhibition": "-1.64% (inactive)"}
{"smiles": "Cc1cc(-c2csc(N)n2)c(C)n1Cc1ccccc1", "inhibition": "1% (inactive)"}
{"smiles": "CCC(C)[C@H]1COCCS(=O)(=O)N1Cc1ccc(C)cc1", "note": "(some centres not stated)", "inhibition": "-0.44% (inactive)"}
{"smiles": "O=C(CCCN1C(=O)/C(=C/c2cccs2)SC1=S)Nc1ccc(O)cc1", "inhibition": "-3.39% (inactive)"}
{"smiles": "COc1cccc(C2Nc3cccc4cccc(c34)N2)c1", "inhibition": "23% (active)"}
